# Assay results as given in PubChem BioAssay.
# The source made the active and inactive calls.
# Test system: PRMT1 (protein arginine N-methyltransferase 1)
# Assay: small molecules binding arginine methyltransferase PRMT1 – biochemical, small-molecule microarray, 635 nm fluorescence, primary screen (AID 1088);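 further: binding of Prmt1 protein to compounds spotted on small-molecule microarray slides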
# Details: higher = more signal
row,SMILES,composite z-score
1,C=CCNC(=O)[C@@H]1[C@H]2C(=O)O[C@H](c3ccccc3)[C@H](c3ccccc3)N2[C@H](c2ccc(O)cc2)[C@@]12C(=O)N(C(=O)OCCOC)c1ccc(C#CC3=CCCCC3)cc12,1.49
2,C#Cc1cc2ccccc2oc1=O,0.914
3,COc1cc(NN2C(C(O)c3cc(OC)c(OC)c(OC)c3)C=CC3C(=O)N(C)C(=O)C32)cc(OC)c1OC (stereo not given),0.986
4,CO[C@H]1O[C@H](CO)[C@@H](OC(=O)Nc2ccccc2)[C@H](OC(=O)c2cc3ccccc3[nH]2)[C@H]1OC(=O)c1cc2ccccc2[nH]1,0.499
5,CCOC(=O)C[C@H]1[C@H](OC(=O)Cc2ccc3c(c2)OCO3)[C@@H](NC(=O)c2ccc3ccccc3n2)c2cc(OCCCO)ccc2N1C(=O)c1ccc2ccccc2n1,0.755
6,COc1ccc(C#Cc2ccc3c(c2)[C@]2(C(=O)N3)[C@H](c3ccc(OCCO)cc3)N3[C@H](c4ccccc4)[C@H](c4ccccc4)OC(=O)[C@H]3[C@@H]2C(=O)NC[C@H](O)c2ccccc2)cc1,1.57
7,NCCCCCNC(=O)[C@H]1C[C@H]2C(=O)N3CCC[C@H]3C(=O)N2[C@H]1c1cccc(OCCO)c1,1.56
8,CO[C@H]1O[C@H](CO)[C@@H](OC(=O)Nc2ccc(Br)cc2)[C@@H]2OC(=O)[C@@H](Cc3ccccc3)C/C=C/C[C@H](Cc3ccccc3)C(=O)O[C@@H]12,1.44
9,CCOC(=O)[C@@H]1CCCCN1C(=O)C(=O)OC,0.828
10,O=C(Cc1ccccc1)[C@H]1C2C=CCCC(c3ccccc3)=C2CN1Cc1ccccc1 (stereo not given in full),0.044
11,CCOC(=O)C[C@H]1[C@H](OC(=O)Cc2ccc3c(c2)OCO3)[C@@H](NC(=O)C2CCCCC2)c2cc(OCCCO)ccc2N1C(=O)c1ccccc1,1.05
12,C=C[C@H](C)[C@H](OC(=O)Nc1ccc(SC)cc1)c1ccc(OCCO)cc1,1.31
13,CCCCC(CC)C(O)C1C=CC2C(=O)N(c3ccccc3)C(=O)C2N1Nc1ccccc1F (stereo not given),1.53
14,Cc1ccc(C(C)CC(O)C2C=CC3C(=O)N(c4ccccc4)C(=O)C3N2Nc2ccccc2)o1 (stereo not given),1.53
15,CCOC(=O)C1=C[C@@H](C(C)(C)C)N(S(=O)(=O)c2ccc(C)cc2)[C@H]1c1cccc2ccccc12,0.735
16,CC(C)N1C(=O)C[C@@](C(=O)NC2CC2)(c2ccc([N+](=O)[O-])cc2)[C@H]1c1ccc(CO)cc1,0.978
17,COC(=O)c1c(CC[C@@H](CO)NC(=O)N2CCC[C@H]2Cn2cc(C3(O)CCCCC3)nn2)oc(C(C)=O)c1C(=O)OC,1.53
18,NC(=O)NCC#Cc1ccc2c(c1)[C@]1(C(=O)N2)[C@H](c2ccccc2OCCO)N2[C@H](c3ccccc3)[C@H](c3ccccc3)OC(=O)[C@H]2[C@@H]1C(=O)NC[C@H](O)c1ccccc1,0.415
19,CN(C)C(=O)[C@]1(CCC(=O)OC(C)(C)C)N=C(c2ccc(OCCCO)cc2)O[C@@H]1c1ccccc1CN=[N+]=[N-],1.18
20,Cc1ccccc1C(O)C1C=CC2C(=O)NC(=O)C2N1Nc1ccccn1 (stereo not given),0.049
21,COCCOC(=O)N1C(=O)[C@@]2(c3ccccc31)[C@H](C(=O)NC[C@H](O)c1ccccc1)[C@H]1C(=O)O[C@H](c3ccccc3)[C@H](c3ccccc3)N1[C@@H]2c1ccc(O)cc1,1.53
22,CC1CC/C=C\[C@H]2OC34C=CCN(C(C)C)C(=O)[C@H]3N(CCO)C(=O)[C@@H]4C2C(=O)O1 (stereo not given in full),-0.138
23,CCOC(=O)C=Cc1cccc(C)c1O,0.23
24,CCCCCCCCCCC(O)C1C=CC2C(=O)N(c3ccccc3)C(=O)C2N1Nc1ccc(C#N)cc1 (stereo not given),1.37
25,COCC(=C=CC[C@H](O)c1ccc(CO)o1)CCO,1.09

# Test system: not listed separately
# Assay: growth effects on S. cerevisiae YJM789 – YJM789 clinical isolate, OD600, 24 h, basal, primary screen (AID 1089);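 further: growth of clinical yeast isolate S. cerevisiae YJM 789 seeded 1000 cells per well; test concentration not given here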
# Details: higher = more signal, called active from +8 up or from −8 down
row,SMILES,z-score
1,CCCC1(C(=O)OC)C=C2C(=C(C)C(=O)C2C)CN1 (stereo not given),-0.105 (inactive)
2,NCCCCCNC(=O)[C@@H]1C[C@@H]2C(=O)N[C@@H](CCCCN)C(=O)N2[C@@H]1c1ccc(O)cc1,1.83 (inactive)
3,CCCN1C(=O)[C@]2(Cc3ccccc31)N=C(c1ccc(OCCCO)cc1)O[C@@H]2c1ccccc1,-1.49 (inactive)
4,CCN(CC)c1ccc(N2CC=CC34O[C@@H]5/C=C\CCCOC(=O)C5[C@H]3C(=O)N(C(C)CO)[C@@H]4C2=O)cc1 (stereo not given in full),-0.991 (inactive)
5,NC(=O)[C@H]1[C@@H]2C(=O)O[C@@H](c3ccccc3)[C@@H](c3ccccc3)N2[C@@H](c2ccc(OCCO)cc2)[C@]12C(=O)Nc1ccc(C#CCCO)cc12,1.62 (inactive)
6,CC(C)C(CO)N1C(=O)[C@@H]2[C@H]3C(=O)OCC=C[C@H]3OC23C=CCN(c2ccc(Cl)cc2)C(=O)[C@@H]13 (stereo not given in full),0.964 (inactive)
7,C=CCNC(=O)[C@@H]1[C@H]2C(=O)O[C@H](c3ccccc3)[C@H](c3ccccc3)N2[C@H](c2ccccc2OCCO)[C@@]12C(=O)Nc1ccc(C#CCC(C(=O)OC)C(=O)OC)cc12,1.13 (inactive)
8,COc1ccc(C#Cc2ccc3c(c2)[C@]2(C(=O)N3)[C@H](C(=O)O)[C@H]3C(=O)O[C@H](c4ccccc4)[C@H](c4ccccc4)N3[C@@H]2c2ccc(O)cc2)cc1,1.26 (inactive)
9,CCCC[C@@H](O)C1=C(COC)C[C@H]2C(=O)N(Cc3ccccc3)C(=O)[C@H]2[C@H]1CO,0.332 (inactive)
10,COC(=O)[C@@]1(Cc2ccc(F)cc2)[C@H]2c3cc(C(=O)N4CCCC4)n(Cc4ccc(C)c(F)c4F)c3C[C@H]2CN1C(=O)c1ccccc1,0.0074 (inactive)
11,C=CCNC(=O)[C@@H]1[C@H]2C(=O)O[C@H](c3ccccc3)[C@H](c3ccccc3)N2[C@H](c2ccc(O)cc2)[C@@]12C(=O)N(C(=O)OCCOC)c1ccc(C#CC3=CCCCC3)cc12,0.675 (inactive)
12,C#Cc1cc2ccccc2oc1=O,-1.81 (inactive)
13,COc1cc(NN2C(C(O)c3cc(OC)c(OC)c(OC)c3)C=CC3C(=O)N(C)C(=O)C32)cc(OC)c1OC (stereo not given),-0.871 (inactive)
14,CO[C@H]1O[C@H](CO)[C@@H](OC(=O)Nc2ccccc2)[C@H](OC(=O)c2cc3ccccc3[nH]2)[C@H]1OC(=O)c1cc2ccccc2[nH]1,-1.63 (inactive)
15,CCOC(=O)C[C@H]1[C@H](OC(=O)Cc2ccc3c(c2)OCO3)[C@@H](NC(=O)c2ccc3ccccc3n2)c2cc(OCCCO)ccc2N1C(=O)c1ccc2ccccc2n1,-2.47 (inactive)
16,COc1ccc(C#Cc2ccc3c(c2)[C@]2(C(=O)N3)[C@H](c3ccc(OCCO)cc3)N3[C@H](c4ccccc4)[C@H](c4ccccc4)OC(=O)[C@H]3[C@@H]2C(=O)NC[C@H](O)c2ccccc2)cc1,4.38 (inactive)
17,NCCCCCNC(=O)[C@H]1C[C@H]2C(=O)N3CCC[C@H]3C(=O)N2[C@H]1c1cccc(OCCO)c1,0.372 (inactive)
18,CO[C@H]1O[C@H](CO)[C@@H](OC(=O)Nc2ccc(Br)cc2)[C@@H]2OC(=O)[C@@H](Cc3ccccc3)C/C=C/C[C@H](Cc3ccccc3)C(=O)O[C@@H]12,1.1 (inactive)

row,SMILES,z-score
1,CCOC(=O)[C@@H]1CCCCN1C(=O)C(=O)OC,0.0293 (inactive)
2,O=C(Cc1ccccc1)[C@H]1C2C=CCCC(c3ccccc3)=C2CN1Cc1ccccc1 (stereo not given in full),-0.213 (inactive)
3,CCOC(=O)C[C@H]1[C@H](OC(=O)Cc2ccc3c(c2)OCO3)[C@@H](NC(=O)C2CCCCC2)c2cc(OCCCO)ccc2N1C(=O)c1ccccc1,0.193 (inactive)
4,C=C[C@H](C)[C@H](OC(=O)Nc1ccc(SC)cc1)c1ccc(OCCO)cc1,-3.79 (inactive)
5,CCCCC(CC)C(O)C1C=CC2C(=O)N(c3ccccc3)C(=O)C2N1Nc1ccccc1F (stereo not given),-0.802 (inactive)
6,Cc1ccc(C(C)CC(O)C2C=CC3C(=O)N(c4ccccc4)C(=O)C3N2Nc2ccccc2)o1 (stereo not given),0.568 (inactive)
7,CCOC(=O)C1=C[C@@H](C(C)(C)C)N(S(=O)(=O)c2ccc(C)cc2)[C@H]1c1cccc2ccccc12,2.23 (inactive)
8,CC(C)N1C(=O)C[C@@](C(=O)NC2CC2)(c2ccc([N+](=O)[O-])cc2)[C@H]1c1ccc(CO)cc1,-0.195 (inactive)
9,COC(=O)c1c(CC[C@@H](CO)NC(=O)N2CCC[C@H]2Cn2cc(C3(O)CCCCC3)nn2)oc(C(C)=O)c1C(=O)OC,0.752 (inactive)
10,NC(=O)NCC#Cc1ccc2c(c1)[C@]1(C(=O)N2)[C@H](c2ccccc2OCCO)N2[C@H](c3ccccc3)[C@H](c3ccccc3)OC(=O)[C@H]2[C@@H]1C(=O)NC[C@H](O)c1ccccc1,1.5 (inactive)
11,CN(C)C(=O)[C@]1(CCC(=O)OC(C)(C)C)N=C(c2ccc(OCCCO)cc2)O[C@@H]1c1ccccc1CN=[N+]=[N-],-0.299 (inactive)
12,Cc1ccccc1C(O)C1C=CC2C(=O)NC(=O)C2N1Nc1ccccn1 (stereo not given),0.833 (inactive)
13,COCCOC(=O)N1C(=O)[C@@]2(c3ccccc31)[C@H](C(=O)NC[C@H](O)c1ccccc1)[C@H]1C(=O)O[C@H](c3ccccc3)[C@H](c3ccccc3)N1[C@@H]2c1ccc(O)cc1,0.787 (inactive)
14,CC1CC/C=C\[C@H]2OC34C=CCN(C(C)C)C(=O)[C@H]3N(CCO)C(=O)[C@@H]4C2C(=O)O1 (stereo not given in full),0.114 (inactive)
15,CCOC(=O)C=Cc1cccc(C)c1O,-19.8 (active)
16,CCCCCCCCCCC(O)C1C=CC2C(=O)N(c3ccccc3)C(=O)C2N1Nc1ccc(C#N)cc1 (stereo not given),0.614 (inactive)
17,COCC(=C=CC[C@H](O)c1ccc(CO)o1)CCO,0.6 (inactive)
